PubChem BioAssay AID1159580 (chemical genetic matrix, 2015)
The campaign covered roughly 5,500 compounds. About 2,000 (36%) were called active. Not shown: some 18% with an inconclusive outcome. No stated cut-off is given here; in the data, active means normalized growth mostly below about 0.91 (no sharp cut-off); inconclusive means no clear call, values can overlap the other calls; inactive means mostly above about 0.92. The list shows a part of the results.

Experiment: chemical genetic growth profiling, strain panel (AID 1159580);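 further: tested at 20 µM; growth read once vehicle control cultures reached saturation at 30 °C; 1 = growth at the plate median or of vehicle wells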
Settings: S. cerevisiae deletion strains, growth OD

Measured: normalized growth

Oc1cc(O)c2c(c1)OC(c1cc(O)c(O)c(O)c1)C(O)C2c1c(O)cc(O)c2c1OC(c1cc(O)c(O)c(O)c1)C(O)C2c1c(O)cc(O)c2c1OC(c1cc(O)c(O)c(O)c1)C(O)C2 (stereo not given)
inactive: locus YAL013W, strain DEP1, stronger effect = lower value 0.977 | locus YBR021W, strain FUR4, stronger effect = lower value 1.02 | locus YBR229C, strain ROT2, stronger effect = lower value 0.992 | locus YCL029C, strain bik1, stronger effect = lower value 0.999 | locus YDL035C, strain GPR1, stronger effect = lower value 0.889 | locus YDL074C, strain BRE1, stronger effect = lower value 0.846 | locus YDL101C, strain DUN1, stronger effect = lower value 0.913 | locus YDL134C, strain PPH21, stronger effect = lower value 0.937 | locus YDL185W, strain tfp1, stronger effect = lower value 0.973 | locus YDL192W, strain arf1, stronger effect = lower value 0.948 | locus YDR101C, strain arx1, stronger effect = lower value 1.03 | locus YDR150W, strain NUM1, stronger effect = lower value 0.964 | locus YDR162C, strain NBP2, stronger effect = lower value 0.84 | locus YDR318W, strain mcm21, stronger effect = lower value 0.973 | locus YDR388W, stronger effect = lower value 1 | locus YDR502C, strain sam2, stronger effect = lower value 0.979 | locus YEL061C, strain CIN8, stronger effect = lower value 0.933 | locus YER110C, stronger effect = lower value 1.02 | locus YER155C, strain BEM2, stronger effect = lower value 1.02 | locus YER167W, strain BCK2, stronger effect = lower value 1.02 | locus YGL078C, strain dbp3, stronger effect = lower value 1.02 | locus YGL086W, strain mad1, stronger effect = lower value 0.964 | locus YGL248W, strain PDE1, stronger effect = lower value 0.911 | locus YGR078C, strain PAC10, stronger effect = lower value 0.918 | locus YGR135W, strain pre9, stronger effect = lower value 0.912 | locus YGR252W, strain gcn5, stronger effect = lower value 0.963 | locus YHR030C, strain SLT2, stronger effect = lower value 0.972 | locus YHR079C, strain IRE1 (second series), stronger effect = lower value 1.04 | locus YHR094C, strain hxt1, stronger effect = lower value 1.02 | locus YHR200W, strain rpn10, stronger effect = lower value 0.98 | locus YIL066C, strain RNR3, stronger effect = lower value 0.919 | locus YIL073C, strain SPO22, stronger effect = lower value 0.9 | locus YIL125W, strain kgd1, stronger effect = lower value 1.02 | locus YIR030C, strain dcg1, stronger effect = lower value 1 | locus YJL095W, strain BCK1, stronger effect = lower value 0.845 | locus YJL134W, strain LCB3, stronger effect = lower value 0.99 | locus YJL168C, strain set2, stronger effect = lower value 1 | locus YJR043C, strain POL32, stronger effect = lower value 0.857 | locus YKL068W, stronger effect = lower value 1.02 | locus YKL085W, strain MDH1 (second series), stronger effect = lower value 1.01 | locus YKL085W, strain MDH1, stronger effect = lower value 1.01 | locus YKL190W, strain CNB1, stronger effect = lower value 0.961 | locus YKR001C, strain vps1, stronger effect = lower value 0.982 | locus YLR039C, strain RIC1, stronger effect = lower value 0.836 | locus YLR102C, strain apc9, stronger effect = lower value 1.02 | locus YLR262C, strain YPT6, stronger effect = lower value 0.935 | locus YLR268W, strain sec22, stronger effect = lower value 0.96 | locus YLR330W, strain CHS5, stronger effect = lower value 1 | locus YLR342W, strain FKS1 (second series), stronger effect = lower value 0.919 | locus YLR371W, strain rom2, stronger effect = lower value 0.91 | locus YLR418C, strain cdc73, stronger effect = lower value 0.92 | locus YML016C, strain PPZ1, stronger effect = lower value 0.94 | locus YML032C, strain rad52, stronger effect = lower value 1 | locus YML124C, strain tub3, stronger effect = lower value 1.01 | locus YMR078C, strain ctf18, stronger effect = lower value 1.01 | locus YMR223W, strain ubp8, stronger effect = lower value 0.947 | locus YMR307W, strain GAS1, stronger effect = lower value 0.928 | locus YNL067W, strain RPL9B, stronger effect = lower value 0.917 | locus YNL233W, strain BNI4, stronger effect = lower value 0.945 | locus YNL250W, strain rad50, stronger effect = lower value 1 | locus YNL271C, strain bni1, stronger effect = lower value 0.989 | locus YNL298W, strain CLA4, stronger effect = lower value 1.01 | locus YNL307C, strain MCK1, stronger effect = lower value 1.02 | locus YNR052C, strain pop2, stronger effect = lower value 0.952 | locus YOL012C, strain htz1 0.566 | locus YOL147C, strain pex11, stronger effect = lower value 1.01 | locus YOR061W, strain CKA2, stronger effect = lower value 0.931 | locus YOR069W, strain VPS5, stronger effect = lower value 0.976 | locus YOR136W, strain idh2, stronger effect = lower value 1.02 | locus YOR144C, strain elg1, stronger effect = lower value 1 | locus YOR184W, strain ser1, stronger effect = lower value 0.968 | locus YOR316C, strain cot1, stronger effect = lower value 1.01 | locus YPL055C, strain LGE1, stronger effect = lower value 0.886 | locus YPL241C, strain CIN2, stronger effect = lower value 0.974 | locus YPR119W, strain clb2, stronger effect = lower value 1.02 | locus YPR141C, strain kar3, stronger effect = lower value 1 | locus YPR163C, strain tif3, stronger effect = lower value 1.01 | locus YPR167C, strain met16, stronger effect = lower value 0.982 | strain wtn01, stronger effect = lower value 1.01
active: locus YGR229C, strain SMI1, stronger effect = lower value 0.747 | locus YHR129C, strain ARP1, stronger effect = lower value 0.915 | locus YJL187C, strain SWE1 (second series), stronger effect = lower value 0.775 | locus YKL009W, strain mrt4, stronger effect = lower value 1.15 [resistant] | locus YLR058C, strain SHM2, stronger effect = lower value 0.835 | locus YNL322C, strain KRE1, stronger effect = lower value 0.916
